Each structure is given as a SMILES string. Where a name gives a salt, the structure may show the parent alone. Unmarked numbers belong to inactive results.

The test system of this experiment is A549-TP53BP1-CLTA. Kind of experiment: phenotypically active (imaging signature differs from DMSO and reproducible) at any of 0.3-9 uM (binary (1 = active, 0 = inactive)); higher = active. To be noted: treatment time: 24 h. In a few lines:
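Fifteen gene-edited A549, HepG2 and WPMY1 reporter lines (BFP segmentation plus GFP and RFP/FusionRed markers) were treated at 0.3, 1, 3 or 9 µM for 24 h, four wells each, then imaged live. Live-cell features per well were normalised to DMSO control wells. Deviation required ≥3 of 4 wells beyond the 95th percentile of DMSO Euclidean distances, and reproducibility required median replicate Pearson correlation above the 95th percentile of non-replicates. Phenotypic activity needed both criteria.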
In the case of `N[C@@H]1C[C@H]1c1ccccc1` [Tranylcypromine hydrochloride], the phenotypically active is 0.

With `C/C=C1\CN2CC[C@]34c5cc(OC)ccc5N5C(=O)C(O)OC[C@@H]([C@H]53)[C@H]1C[C@H]24` (stereo partly specified) [10-Methoxy-o-demethyltsilanine], the phenotypically active was 0.

In the case of `Fc1ccccc1C1=NCC(=S)N(CC(F)(F)F)c2ccc(Cl)cc21` [quazepam], the phenotypically active was 0.

For `COc1c2c(cc3c1OCO3)CC[N+](C)=C2` [Cotarnine chloride], the phenotypically active is 0.

On to `N[C@H]1C[C@@H]1c1ccccc1` [tranylcypromine], for which the phenotypically active was 0.

As to `O=c1ccc2ccc3occc3c2o1` [Angelicin], the phenotypically active was 0.

Consider `C[C@]12COC(=O)C[C@@H]1CC[C@@H]1[C@@H]2CC[C@@]2(C)[C@H]1CC[C@]2(C)O` [oxandrolone], for which the phenotypically active is 0.

Regarding `CC(C)C[C@H](CN)CC(=O)O` [pregabalin], the phenotypically active is 0.

For `NC(=S)N/N=C/c1coc2ccccc2c1=O`, the phenotypically active was 0.

On to `O[C@H]1[C@H](O)[C@@H](O)CN2CC[C@H](O)[C@H]12` [Castanospermine], for which the phenotypically active is 0.

As for `Cc1ccc(-c2nc3ccc(C)cn3c2CC(=O)N(C)C)cc1` [zolpidem], the phenotypically active is 0.

As for `CN1C(CC(O)c2ccccc2)CCCC1CC(O)c1ccccc1` (stereo unspecified) [Lobelanidine hydrochloride], the phenotypically active is 0.

With `CNC(=O)Oc1ccc2c(c1)[C@]1(C)CCN(C)O[C@@H]1N2C` [Geneserine], the phenotypically active was 0.

As for `COc1ccc(C(=O)OC2C[C@H]3CC[C@H](C2)N3C)cc1OC` (stereo partly specified) [Convolamine hydrochloride], the phenotypically active was 0.

With `CC(C)[N+](C)(CCC(C(N)=O)(c1ccccc1)c1ccccc1)C(C)C` [isopropamide-iodide], the phenotypically active is 0.

`CC(C)N(CCC(C(N)=O)(c1ccccc1)c1ccccn1)C(C)C` (stereo unspecified) [disopyramide]: the phenotypically active was 0.

Take `O=C1C[C@@H]2OCC=C3C[N+]4([O-])CC[C@]56c7ccccc7N1[C@H]5[C@H]2[C@H]3C[C@@H]64` (stereo partly specified) [Genostrychnine base]: the phenotypically active was 0.

In the case of `C[C@@H]1CN([C@H]2CC[C@](C#N)(c3ccc(F)cc3)CC2)CC[C@]1(C(=O)O)c1ccccc1` [levocabastine], the phenotypically active was 0.

For `Cc1ccc(C[N+](C)(C)C)o1` [5-Methylfurmethiodide], the phenotypically active is 0.

For `COc1cc2c3cc1Oc1cc(ccc1O)C[C@@H]1c4c(cc(OC)c(O)c4Oc4cccc(c4)C[C@@H]3N(C)CC2)CC[N+]1(C)C` [Tubocurarine chloride pentahydrate (+)], the phenotypically active was 0.

Regarding `CCCC(C)C1(CC)C(=O)N=C(S)NC1=O` (stereo unspecified) [thiopental], the phenotypically active was 0.

With `C=C1[C@H]2C[C@@]3([C@@H]1O)[C@@H](C[C@@H]2O)[C@]12[C@@H]4C[C@H]3[C@H]1N(CC)C[C@]4(C)CC[C@@H]2O` [Napelline], the phenotypically active was 0.

As to `CO[C@H](C)[C@](O)(C(=O)OCC1=CCN2CC[C@H](O)[C@@H]12)C(C)C` [Heliotrine], the phenotypically active is 0.

Regarding `C/C=C1\C[C@@H](C)[C@](O)(CO)C(=O)OCC2=CCN3CC[C@@H](OC1=O)[C@@H]23` [Retrorsine], the phenotypically active was 0.

Take `CN(C)NC(=O)CCC(=O)O` [Daminozide]: the phenotypically active is 0.

Turning to `CN1[C@@H]2CC(=O)C[C@H]1[C@H](O)C2` [6-Hydroxytropinone], the phenotypically active was 0.

`COc1ccc2c3c1O[C@H]1C(=O)CC[C@H]4[C@@H](C2)N(C)CC[C@]314` [hydrocodone]: the phenotypically active is 0.

With `CCN(C(C)=O)c1cccc(-c2ccnc3c(C#N)cnn23)c1` [zaleplon], the phenotypically active is 0.

As to `C[N+]1([O-])[C@@H]2C[C@@H](OC(=O)[C@H](CO)c3ccccc3)C[C@H]1[C@@H]1O[C@@H]12` (stereo partly specified) [Genoscopolamine HBr], the phenotypically active was 0.

In the case of `NCC1(CC(=O)O)CCCCC1` [gabapentin], the phenotypically active is 0.

For the compound `CN1CCc2cc3c(cc2[C@H]1[C@@H]1OC(=O)c2c1ccc1c2OCO1)OCO3` [bicuculine], the phenotypically active was 0.

With `c1cncc(C2CC3CCN2CC3)c1` (stereo unspecified) [RJR 2429 dihydrochloride], the phenotypically active was 0.

For the compound `CC1=CC(=O)C2=C(C)C[C@H](O)[C@@H]3[C@H](OC(=O)[C@H]3C)[C@@H]12` [Austricine hydrate], the phenotypically active was 0.

For the compound `C=C(C)[C@H]1CN[C@H](C(=O)O)[C@H]1CC(=O)O` [Kainic acid], the phenotypically active was 0.

Turning to `C[C@H]1CCC2(NC1)O[C@H]1C[C@H]3[C@@H]4CC[C@H]5C[C@@H](O[C@@H]6O[C@H](CO)[C@H](O[C@@H]7O[C@H](CO)[C@@H](O)[C@H](O[C@@H]8OC[C@@H](O)[C@H](O)[C@H]8O)[C@H]7O[C@@H]7O[C@H](CO)[C@@H](O)[C@H](O)[C@H]7O)[C@H](O)[C@H]6O)CC[C@]5(C)[C@H]4CC[C@]3(C)[C@H]1[C@@H]2C` (stereo partly specified) [Tomatine], the phenotypically active was 0.

For the compound `CN1[C@@H]2C[C@@H](OC(=O)[C@H](CO)c3ccccc3)C[C@H]1[C@@H]1O[C@@H]12` [Scopolamine hydrobromide], the phenotypically active is 0.

The record behind these values is the supplement of paper PMC7411054.
